PINK1 modulator: A Quantitative High throughput Screen to Identify Chemical Modulators of PINK1 Expression | PINK1 immunofluorescence, high-content cytometry, 24 h | Potency, µM (doses to about 76.6 µM), hits mostly activators | 0.2% of 410,000 active | AID 624263, 2012; active means well fitted activation curve with a large enough effect; inconclusive means small, poorly fitted or top-dose-only effect; cell line not stated here; further: nearly all actives have a fitted effect of over 65% in size
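Readout is PINK1 immunofluorescence, quantified alongside mitochondrial, cell and nuclear markers by laser-scanning microplate cytometry. Cells from a stable line were exposed to compound titrations (5 concentrations) for 24 hours, with CCCP controls.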
SW480 rerep: A quantitative high throughput screen for small molecules that induce DNA re-replication in SW480 colon adenocarcinoma cells. SW480 DNA re-replication, Hoechst DNA content imaging, 48 h. Potency, µM (top dose mostly 46.1 µM), usual class: activators. 1.8% of 340,000 active; further: nearly all actives have a fitted effect of over 55% in size
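Image-based read-out: total Hoechst fluorescence of nuclei (405 nm excitation, 500-530 nm emission), with hits raising the fraction of high-intensity nuclei. SW480 colon cells incubated 48 hr with compounds at 37 C.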
ALOX12 inh: Primary qHTS assay for inhibitors of human arachidonate 12S-lipoxygenase (ALOX12): Round 2 | Polyunsaturated fatty acid lipoxygenase ALOX12 (Homo sapiens), P18054 | purified 12hLO, xylenol orange hydroperoxide absorbance | Potency, µM (highest dose often 108 µM), hits mostly inhibitors | 1.1% of 580,000 active | AID 1671190, 2021
Target sequence (P18054 whole entry, looked up): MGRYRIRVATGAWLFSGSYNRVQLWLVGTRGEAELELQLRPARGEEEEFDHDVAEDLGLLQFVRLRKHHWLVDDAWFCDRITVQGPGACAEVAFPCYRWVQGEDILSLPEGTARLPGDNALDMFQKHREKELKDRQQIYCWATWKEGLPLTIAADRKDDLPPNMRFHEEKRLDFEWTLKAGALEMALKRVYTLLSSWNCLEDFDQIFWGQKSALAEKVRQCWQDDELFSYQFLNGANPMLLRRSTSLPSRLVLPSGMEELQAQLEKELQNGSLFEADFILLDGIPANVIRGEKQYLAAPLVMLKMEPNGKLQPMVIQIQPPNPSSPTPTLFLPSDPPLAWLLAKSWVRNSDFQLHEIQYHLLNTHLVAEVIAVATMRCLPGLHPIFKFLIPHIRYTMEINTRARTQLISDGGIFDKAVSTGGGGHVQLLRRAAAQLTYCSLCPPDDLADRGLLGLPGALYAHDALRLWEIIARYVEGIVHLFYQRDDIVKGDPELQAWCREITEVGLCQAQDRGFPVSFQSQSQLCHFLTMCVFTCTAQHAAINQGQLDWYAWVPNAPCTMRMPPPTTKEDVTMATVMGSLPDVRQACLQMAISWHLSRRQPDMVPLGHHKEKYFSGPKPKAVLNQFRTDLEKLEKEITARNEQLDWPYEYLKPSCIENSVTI
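Purified human 12hLO at 150 nM in 25 mM Hepes, 0.01% Triton X-100, pH 7.0, preincubated 15 min at room temperature with compound. Reaction started with 40 uM arachidonic acid, 30 min at room temperature. Hydroperoxide measured by Fe-xylenol orange, 573/405 nm absorbance ratio.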
KB-3-1 tox: qHTS assay for MDR1-selective chemotherapeutics: Primary screen using the parental adenocarcinoma cell KB-3-1. KB-3-1 viability, CellTiter-Glo ATP luminescence, 72 h. Potency, µM (series often up to 46.1 µM), most hits filed as cytotoxic. 1.4% of 400,000 active. AID 1347075, 2019; further: nearly all actives have a fitted effect of over 60% in size
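Parental KB-3-1 viability, qHTS format: 72 h compound exposure, 37 °C; CellTiter-Glo; media-only wells and DMSO plates as controls; concentration-effect fits on corrected data.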
MCF10A rereplic: A quantitative high throughput screen for small molecules that induce DNA re-replication in MCF 10a normal breast cells; AID 624296, 2012; Potency, µM (titrated, usually from 46.1 µM), usual class: activators; MCF 10A DNA re-replication, Hoechst nuclear intensity, 48 h; 2.9% of 350,000 active; further: nearly all actives have a fitted effect of over 50% in size
KB-V1 MDR tox: qHTS assay for MDR1-selective chemotherapeutics: Primary screen using the drug-selected MDR subline cells KB-V1 | 3.4% of 400,000 active | AID 1347076, 2019 | KB-V1 MDR cells viability, CellTiter-Glo, 72 h | Potency, µM (series often up to 46.1 µM), hits mostly cytotoxic; further: nearly all actives have a fitted effect of over 60% in size
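KB-V1 MDR subline cells in DMEM (phenol-red free, 10% FBS) exposed to compounds in qHTS concentration series for 72 h at 37 degrees C. Viability read by CellTiter-Glo luminescence; concentration-effect curves fitted after normalization and correction.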
Each line names hits and unclear results; the compound was inactive in the other large screens; ! = not active in a repeat. This is a sample that favours compounds with a hit; in the whole collection about 5.8% have one here. Unless noted, the call rests on the fitted dose curve; in most records, active means well fitted curve in the direction sought with a large enough effect; inconclusive means small, poorly fitted or top-dose-only effect, or another doubt; inactive means no such curve, though single readings can be large; an effect the other way counts as inactive or inconclusive.

CC(C)Cc1ccc(C(C)CC2=CCC(CN(C)C)C2=O)cc1 (stereo unspecified)	SW480 rerep inconclusive, KB-3-1 tox inconclusive, MCF10A rereplic 6.5µM, KB-V1 MDR tox inconclusive
CC(C)(C)C1CCC(CN2C(Nc3ccccc3)=NC[C@@H]2Cc2ccccc2)CC1 (stereo partly specified)	SW480 rerep inconclusive, ALOX12 inh inconclusive, KB-3-1 tox inconclusive, KB-V1 MDR tox 18.4µM
O=C(c1nnn2c1COC(c1ccc(Cl)cc1)C2)N1CCSCC1 (stereo unspecified)	none (no result: PINK1 modulator, SW480 rerep, KB-3-1 tox, MCF10A rereplic, KB-V1 MDR tox)
O=C1N=C(N2CCCCC2)S/C1=C\c1ccccc1F	none
NNc1nc2cccnc2n(CCNc2ncc(C(F)(F)F)cc2Cl)c1=O	PINK1 modulator inconclusive, KB-3-1 tox inconclusive, MCF10A rereplic 21µM, KB-V1 MDR tox inconclusive
COc1ccccc1N(C)S(=O)(=O)c1ccc(C)c(C(=O)NC(C)c2ccccn2)c1 (stereo unspecified)	KB-V1 MDR tox 9.2µM
Cc1ccc(Nc2nc(N3CCOCC3)c3ccccc3n2)cc1	ALOX12 inh inconclusive, KB-3-1 tox inconclusive, MCF10A rereplic inconclusive
O=C1CCN(S(=O)(=O)c2cccs2)CCCC(CO)CCN1 (stereo unspecified)	none (no result: PINK1 modulator, SW480 rerep, KB-3-1 tox, MCF10A rereplic, KB-V1 MDR tox)
Cc1cc(/C=C2\Sc3ccccc3N2C)cc(C)[n+]1CC1CCCO1 (stereo unspecified)	PINK1 modulator inconclusive, SW480 rerep 9.2µM, KB-3-1 tox 0.65µM, MCF10A rereplic inconclusive
Cc1cc(=O)oc2cc(OCC(=O)NCCc3c[nH]c4ccc(F)cc34)ccc12	SW480 rerep 13µM, KB-V1 MDR tox inconclusive
O=C1CC(=Nc2ccc([N+](=O)[O-])cc2)NN1c1c(Cl)cc(Cl)cc1Cl	ALOX12 inh 32µM (no result: SW480 rerep, MCF10A rereplic)
O=C(Nc1ccc(Cl)cc1)c1ccc2c(c1)CCC2	none (no result: PINK1 modulator, SW480 rerep, KB-3-1 tox, MCF10A rereplic, KB-V1 MDR tox)
CCC(CC)C(=O)NC[C@@H]1C=C(C)[C@H](Cc2nc3c(C)cccc3[nH]2)C[C@H]1C(C)C	none (no result: PINK1 modulator, SW480 rerep, KB-3-1 tox, MCF10A rereplic, KB-V1 MDR tox)
CCCCNc1c(-c2ccc(-c3ccc(C(C)=O)cc3)c(OC)c2)nc2cnccn12	PINK1 modulator inconclusive, SW480 rerep 23µM, MCF10A rereplic 21µM (no result: ALOX12 inh)
O=C(CNCc1ccc(Cl)cc1)N1CCc2ccccc2C1	ALOX12 inh 31.6µM
O=C1Nc2ccccc2NC(c2cccc(Br)c2)=C1N(C(=O)C(=O)c1cccs1)c1ccccc1	none (no result: PINK1 modulator, SW480 rerep, KB-3-1 tox, MCF10A rereplic, KB-V1 MDR tox)
CC/C(=N\NC(=O)c1ccc(C(C)(C)C)cc1)c1ccc(C)cc1	none (no result: PINK1 modulator, SW480 rerep, KB-3-1 tox, MCF10A rereplic, KB-V1 MDR tox)
COc1ccc2nc(N)sc2c1	KB-3-1 tox inconclusive
COC(=O)C1=CNC=C(C(=O)OC)C1c1ccc(F)c(F)c1	none (no result: PINK1 modulator, SW480 rerep, KB-3-1 tox, MCF10A rereplic, KB-V1 MDR tox)
Cc1ccc(C)c(N2CCN(C3C(=O)Nc4ccccc4-n4nnnc43)CC2)c1 (stereo unspecified)	KB-3-1 tox 14.6µM, KB-V1 MDR tox 11.6µM (no result: PINK1 modulator, SW480 rerep, MCF10A rereplic)
Cc1ccsc1CNC(=O)CSCC#N	none (no result: PINK1 modulator, SW480 rerep, KB-3-1 tox, MCF10A rereplic, KB-V1 MDR tox)
CCOC(=O)N1CCN(C(=O)COc2ccc(S(=O)(=O)Nc3ccc(OCC)cc3)cc2)CC1	KB-3-1 tox 21µM
C#CCN(C[C@@H]1[C@@H](OC(=O)NCc2ccco2)[C@@H](OC(=O)NCc2ccco2)Cn2c(=O)ccc(=O)n21)S(=O)(=O)c1ccc(C)cc1	KB-3-1 tox 16µM (no result: SW480 rerep, MCF10A rereplic)
CCCc1cc(-c2nc(N)ncc2-c2ccc3c(c2)OCCCO3)c(O)cc1OC	SW480 rerep inconclusive, MCF10A rereplic inconclusive, KB-V1 MDR tox 2.9µM
O=C(CSc1nnc(-c2ccc3c(c2)OCO3)n1-c1ccccc1)c1ccccc1	KB-V1 MDR tox 8.2µM
COc1ccc(Cn2c(C)nc3c(c2=O)c2nc4ccccc4nc2n3Cc2ccco2)cc1	SW480 rerep 21µM, ALOX12 inh inconclusive, KB-3-1 tox inconclusive, MCF10A rereplic 18µM, KB-V1 MDR tox inconclusive
CCOc1ccc(-c2nc(N)ncc2-c2ccccc2)c(O)c1	KB-3-1 tox 15µM, KB-V1 MDR tox inconclusive
CC1Cc2ccccc2N1C(=O)c1ccnc(C(C)(C)C)c1 (stereo unspecified)	none
COc1ccc(CCN2CCC(Nc3nc4ccccc4n3Cc3ccc(F)cc3)CC2)cc1	SW480 rerep 3.7µM!, ALOX12 inh inconclusive, KB-3-1 tox inconclusive, MCF10A rereplic 4.6µM, KB-V1 MDR tox 21µM
O=C(Nc1ccc(Cl)c(Cl)c1)Nc1ccon1	PINK1 modulator inconclusive, SW480 rerep 10.3µM, KB-3-1 tox 11.6µM, MCF10A rereplic 11.6µM, KB-V1 MDR tox 7.31µM
CCOc1ccc(-c2nc(N)ncc2-c2ccc(Cl)cc2)c(O)c1	MCF10A rereplic inconclusive
CN(Cc1ccccc1)Cc1nc2c(n1Cc1ccccc1)C(=O)N(Cc1cccc(Cl)c1)CCN2	none (no result: PINK1 modulator, SW480 rerep, KB-3-1 tox, MCF10A rereplic, KB-V1 MDR tox)
O=C(Cn1c(-c2ccccc2)c[n+]2ccsc12)c1ccccc1	KB-3-1 tox inconclusive
CCOC(=O)Cn1nnnc1C(C(C)C)N(Cc1cccs1)Cc1cc2cc(C)ccc2[nH]c1=O (stereo unspecified)	KB-3-1 tox inconclusive, MCF10A rereplic inconclusive, KB-V1 MDR tox 11.2µM (no result: PINK1 modulator)
COc1ccccc1CNc1ncnc2sccc12	KB-3-1 tox inconclusive, KB-V1 MDR tox 5.2µM
COc1ccc(N(C(=O)C(C)C)S(=O)(=O)c2ccc(Cl)cc2)cc1	KB-V1 MDR tox 18µM
CCc1cccc(C)c1NC(=O)NCC(O)c1ccccc1 (stereo unspecified)	none (no result: PINK1 modulator, SW480 rerep, KB-3-1 tox, MCF10A rereplic, KB-V1 MDR tox)
Cc1ccsc1C1NC(=O)c2c(sc3c2CCCC3)N1 (stereo unspecified)	MCF10A rereplic inconclusive, KB-V1 MDR tox 15µM (no result: ALOX12 inh)
Cc1ccsc1/C=N/NC(=O)c1cccc2ccccc12	none (no result: PINK1 modulator, SW480 rerep, KB-3-1 tox, MCF10A rereplic, KB-V1 MDR tox)
CCOC(=O)Cn1nnnc1CN(Cc1ccc(OC)cc1)Cc1cc2cc(C)ccc2[nH]c1=O	ALOX12 inh inconclusive, MCF10A rereplic 23.1µM

Assay outcomes (PubChem BioAssay)
